{"source": "PubChem BioAssay (Tox21)", "note": "Where “and” joins values, the source holds several entries; their conditions need not be identical. Equal values may be shown once. Inconclusive results are not listed. Some compounds were tested as several samples or in several runs, with calls that do not always agree. Calls of active or inactive are those of the source. The call rests on the fitted dose curve; in most records, active means well fitted inhibition curve with a large enough effect in the repeat runs; inconclusive means weak or mixed curves; inactive means no such curve, though single readings can be large or run the other way. On the % scale 0 is the no-effect control and ±100 the full control effect; potency means the concentration at half of the fitted maximal effect."}
{"target": "Cytochrome P450 1A2 (Homo sapiens) (UniProt P05177)", "sequence (P05177 whole entry, looked up)": "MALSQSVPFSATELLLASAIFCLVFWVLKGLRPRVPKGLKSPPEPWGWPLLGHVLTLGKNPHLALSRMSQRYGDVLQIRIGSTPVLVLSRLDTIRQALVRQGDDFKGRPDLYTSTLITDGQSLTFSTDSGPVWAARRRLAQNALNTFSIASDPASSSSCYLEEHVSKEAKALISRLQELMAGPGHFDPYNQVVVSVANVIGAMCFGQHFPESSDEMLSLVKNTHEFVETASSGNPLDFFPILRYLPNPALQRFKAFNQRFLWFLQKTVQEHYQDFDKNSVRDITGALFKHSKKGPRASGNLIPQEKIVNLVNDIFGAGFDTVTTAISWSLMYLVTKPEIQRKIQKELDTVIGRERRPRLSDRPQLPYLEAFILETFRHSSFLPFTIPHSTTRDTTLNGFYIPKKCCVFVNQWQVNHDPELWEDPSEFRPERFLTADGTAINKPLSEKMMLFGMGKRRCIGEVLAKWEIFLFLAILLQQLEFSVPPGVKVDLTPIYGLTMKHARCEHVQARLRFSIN", "experiment": "Cytochrome P450 Family 1 Subfamily A Member 2 (CYP1A2) small molecule antagonists: luciferase reporter qHTS assay (AID 1671199); further: nearly all actives have a fitted effect of over 50% in size", "settings": "P450-Glo CYP1A2 enzyme, luciferin luminescence, 1 h; series mostly up to 115 µM; activity change, negative = inhibition: at the top concentration", "procedure,_shortened": "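CYP1A2 turnover of a luminogenic substrate was quantified after 1 h with NADPH regeneration at room temperature. Furafylline served as positive control.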"}
{"smiles": "CC(=O)Oc1c(C)c(C)c2c(c1C)CC[C@@](C)(CCC[C@H](C)CCC[C@H](C)CCCC(C)C)O2", "Potency": "inactive"}
{"smiles": "CCCCCCC(C)O", "note": "(configuration not stated)", "Potency": "inactive"}
{"smiles": "Oc1c(Cl)ccc(Cl)c1Cl", "Potency": "35.5 µM (active) and 35.6 µM (active)"}
{"smiles": "NCCOCCO", "activity change, negative = inhibition": "-20.8% (inactive)"}
{"smiles": "O=[Se](O)O", "Potency": "inactive and 13.6 µM (active)"}
{"smiles": "Brc1nc2ccccc2s1", "Potency": "31.6 µM (active) and 14.2 µM (active)"}
{"smiles": "Cc1ccc(C(C)(C)C)c(O)c1", "Potency": "71 µM (active)"}
{"smiles": "CC(=O)[C@@]1(O)CC[C@H]2[C@@H]3C[C@H](C)C4=CC(=O)C=C[C@]4(C)[C@@]3(F)[C@@H](O)C[C@@]21C", "Potency": "inactive"}
{"smiles": "CC(=O)O[C@]1(C(C)=O)CC[C@H]2[C@@H]3C=C(Cl)C4=CC(=O)CC[C@]4(C)[C@H]3CC[C@@]21C", "Potency": "inactive"}
{"smiles": "C/C=C/C(=O)N(CC)c1ccccc1C", "Potency": "31.7 µM (active) and inactive"}
{"smiles": "CC[C@]12CCCN3CCc4c(n(c5ccccc45)[C@@](O)(C(=O)OC)C1)[C@@H]32", "Potency": "inactive"}
{"smiles": "CC1(C)OC(=O)NC1=O", "Potency": "inactive"}
{"smiles": "CC(=O)Oc1ccc(C(c2ccc(OC(C)=O)cc2)c2ccccn2)cc1", "activity change, negative = inhibition": "-10% [at 53 µM] (inactive)"}
{"smiles": "O=C(O)c1cc(=O)[nH]c(=O)[nH]1", "Potency": "40 µM (active) and inactive"}
{"smiles": "CC1(C)NC(=O)N(c2ccc([N+](=O)[O-])c(C(F)(F)F)c2)C1=O", "Potency": "11.2 µM (active) and 12.3 µM (active)"}
{"smiles": "CCCCCC=O", "Potency": "inactive"}
{"smiles": "OC[C@H]1O[C@@H]2O[C@H]3[C@H](O)[C@@H](O)[C@@H](O[C@H]4[C@H](O)[C@@H](O)[C@@H](O[C@H]5[C@H](O)[C@@H](O)[C@@H](O[C@H]6[C@H](O)[C@@H](O)[C@@H](O[C@H]7[C@H](O)[C@@H](O)[C@@H](O[C@H]1[C@H](O)[C@H]2O)O[C@@H]7CO)O[C@@H]6CO)O[C@@H]5CO)O[C@@H]4CO)O[C@@H]3CO", "Potency": "inactive"}
{"smiles": "CC1=CC(C)(C)Nc2ccccc21", "activity change, negative = inhibition": "-16.1% (inactive)"}
{"smiles": "C=CCNCC=C", "Potency": "inactive and 39.9 µM (active)"}
{"smiles": "CCCCCCCC/C=C\\CCCCCCCC(=O)O", "activity change, negative = inhibition": "5.87% (inactive)"}
{"smiles": "IC(I)I", "Potency": "25.2 µM (active)"}
{"smiles": "CCCCCCCCCCC(CO)CCCCCCCC", "note": "(configuration not stated)", "activity change, negative = inhibition": "-10.6% (inactive)"}
{"smiles": "Cc1ccc(N)c([N+](=O)[O-])c1", "Potency": "15.7 µM (active) and 14.2 µM (active)"}
{"smiles": "Nc1ccc2c(O)cc(S(=O)(=O)O)cc2c1", "activity change, negative = inhibition": "-14.3% (inactive)"}
{"smiles": "C=CCCCCCCCCCC", "activity change, negative = inhibition": "-17.4% (inactive)"}
{"smiles": "COc1ccc2nc(N)sc2c1", "Potency": "22.5 µM (active) and 31.7 µM (active)"}
{"smiles": "CCO[Si](CCCNC(N)=O)(OCC)OCC", "activity change, negative = inhibition": "-4.62% (inactive)"}
{"smiles": "FC(F)(F)C(Cl)Br", "note": "(configuration not stated)", "Potency": "inactive"}
{"smiles": "C=CC(=O)OCCCC", "activity change, negative = inhibition": "-17.5% (inactive)"}
{"smiles": "Cc1ccc([N+](=O)[O-])c(C)c1", "activity change, negative = inhibition": "-20.7% (inactive)"}
{"smiles": "CCC(=O)O[C@H]1[C@H](O[C@@H]2[C@@H](C)[C@H](O[C@H]3C[C@@](C)(OC)[C@@H](O)[C@H](C)O3)[C@@H](C)C(=O)O[C@H](CC)[C@@](C)(O)[C@H](O)[C@@H](C)C(=O)[C@H](C)C[C@@]2(C)O)O[C@H](C)C[C@@H]1N(C)C", "activity change, negative = inhibition": "11.2% [at 53 µM] (inactive)"}
{"smiles": "CC(=O)Nc1ccc2c(c1)Cc1cc(NC(C)=O)ccc1-2", "Potency": "inactive"}
{"smiles": "COc1cc([C@H]2Oc3cc([C@H]4Oc5cc(O)cc(O)c5C(=O)[C@@H]4O)ccc3O[C@@H]2CO)ccc1O", "Potency": "35.5 µM (active) and inactive"}
{"smiles": "Cc1ccc(S(=O)(=O)NCl)cc1", "Potency": "inactive and 75.1 µM (active)"}
{"smiles": "CN(C)C", "Potency": "inactive"}
{"smiles": "OC[C@@H](O)[C@@H](O[C@@H]1O[C@H](CO)[C@H](O)[C@H](O)[C@H]1O)[C@H](O)[C@@H](O)CO", "Potency": "35.1 µM (active) and inactive"}
{"smiles": "c1ccc2c(c1)ccc1cc3c(ccc4ccccc43)cc12", "Potency": "24.9 µM (active)"}
